Records with an inconclusive call do not appear. The source made the active and inactive calls. Unless noted, calls come from the whole dose curve; as a rule, active = well fitted curve in the direction sought with a large enough effect; inconclusive = small, poorly fitted or top-dose-only effect, or another doubt; inactive = no such curve, though single readings can be large; an effect the other way counts as inactive or inconclusive. Numbered stars: 1 amine (or outer) side, 2 acyl side, 3 side chain; on linkers, the order of the positions; unused ones are H or OH. Bridge positions count the residues as written; N and C are the ends. Square brackets hold non-standard residues; d marks the D form. Peptide text beside a SMILES is read from it. I, II: the chains in the order shown. Actinocin(9to1) = Cc1c2oc3c(C)ccc(C(=O)[*:1])c3nc-2c(C(=O)[*:2])c(N)c1=O; NMeV = CN[C@H](C(=O)O)C(C)C; Sar = CNCC(=O)O
Tests used:
[1] = qHTS assay for measurement of the activity of small molecule inhibitors on Zika virus induced Caspase-3 activity in human iPSC derived neural progenitor cells (hNPCs) (AID 1224857); note: nearly all actives have a fitted effect of over 65% in size
Method in brief: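 Quantitative HTS format: human iPSC neural progenitors, 1 h compound pretreatment, ZIKV 2 FFU/cell for 6 h at 37 C. Percent inhibition derived from luminescent caspase-3/7 signal between uninfected and infected controls.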

[2] = qHTS assay for measurement of the activity of small molecule inhibitors on Zika virus induced Caspase-3 activity in human astrocytoma cells (AID 1224859)
Method in brief: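 Readout is luminescence from Caspase-Glo 3/7 added after a 6 h ZIKV infection (2 FFU/cell) of compound-pretreated (1 h) SNB-19 cells; data expressed as % inhibition versus uninfected and infected wells.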

[3] = qHTS assay to identify small molecule inhibitors of chordoma cells - UCH-2 (AID 1259356)
[4] = P-glycoprotein substrates identified in KB-8-5-11 adenocarcinoma cell line, qHTS therapeutic library screen (AID 1346987); note: nearly all actives have a fitted effect of over 65% in size; note: potency is the fitted concentration of half-maximal effect
Method in brief: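 KB-8-5-11, a colchicine-selected P-gp-overexpressing KB-3-1 subline, was grown without colchicine for the assay. Cells were seeded at 500 cells/well, dosed in concentration-response and incubated 72 h at 37 degree C, 5% CO2. Viability was read by CellTiter-Glo luminescence.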

[5] = NS1 protein of Zika virus - qHTS assay to identify small molecule inhibitors in human HEK 293 cells (AID 1347053); note: nearly all actives have a fitted effect of over 55% in size; note: potency is the fitted concentration of half-maximal effect
Method in brief: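 HEK 293; 20 h pre-culture, 37 C/5% CO2; cpd 1 h pre-infection; ZIKV MR766, MOI = 0.5, 24 h, 37 C; TR-FRET NS1 readout (two anti-NS1 Abs); norm. to no-virus vs infected.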

[6] = qHTS profiling of the MIPE4 collection as inhibitors of Plasmodium falciparum (DD2) proliferation (AID 743345; call rule not given here); details: P. falciparum Dd2 in erythrocytes, SYBR Green DNA, 72 h; at 28.5 µM (top of the series) unless noted
Method in brief: (§1)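 Erythrocytes infected with P. falciparum (0.3% parasitemia, 2.5% hematocrit) incubated with compounds 72 h at 37 C, 5% CO2. Lysis with saponin/Triton buffer containing SYBR Green I, overnight at room temperature in the dark; DNA fluorescence (485/535 nm) normalised to 0.29 uM artemisinin and DMSO.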

[7] = qHTS profiling of the MIPE4 collection as inhibitors of Plasmodium falciparum (DD2) proliferation (Rep 2) (AID 743346; call rule not given here); details: P. falciparum Dd2 in erythrocytes, SYBR Green DNA, 72 h; at 28.5 µM (top of the series) unless noted
Method in brief: as §1

[8] = qHTS profiling of the MIPE4 collection as inhibitors of Plasmodium falciparum (HB3) proliferation (AID 743347; call rule not given here); details: P. falciparum HB3 in erythrocytes, SYBR Green DNA, 72 h; at 28.5 µM (top of the series) unless noted
Method in brief: as §1

[9] = P-glycoprotein substrates identified in KB-3-1 adenocarcinoma cell line, qHTS therapeutic library screen (AID 1346986); details: KB-3-1 parental cells viability, CellTiter-Glo, 72 h; at 44.5 µM (top of the series); note: nearly all actives have a fitted effect of over 60% in size
Method in brief: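 Resistance attributable to P-gp was assessed by comparing AC50 in KB-8-5-11 with parental KB-3-1 and by tariquidar reversal. Cells were exposed 72 h and viability read by CellTiter-Glo.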

[10] = qHTS assay to identify small molecule inhibitors of chordoma cells - UCH-1 (AID 1259355); note: nearly all actives have a fitted effect of over 55% in size
Method in brief: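 Luminescent ATP read-out (CellTiter-Glo, 30min at room temperature) measured viability of UCH-1 cells exposed for 48hr to test drugs at 15 concentrations, co-dosed with a five-agent combination of auranofin, camptothecin, doxorubicin, rubitecan and topotecan.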

[11] = Natriuretic polypeptide receptor (hNpr1) antagonism - Pilot counterscreen GloSensor control cell line (AID 1347045; calls by dose curve)
Method in brief: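 HEK293 cGMP GloSensor cells preloaded 2 h with 2% GloSensor reagent, then compound 30 min before baseline luminescence read. Stimulated with 50 uM sodium nitroprusside, 20 min at room temperature, then read again; counterscreen for Npr1 antagonism.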

[12] = biological target: Atrial natriuretic peptide receptor 1 (Homo sapiens) (UniProt P16066); test: Natriuretic polypeptide receptor (hNpr1) antagonism - Pilot screen (AID 1347049; calls by dose curve;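 note: agonist-evoked cGMP luminescence read 20 min after hNppA addition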)
Method in brief: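 HEK293 cells co-expressing hNpr1 and the GloSensor pGS-40F cGMP luciferase sensor were preloaded with 2% GloSensor reagent for 2 h. Compounds were added for 30 min at room temperature, then cells were stimulated with 0.1 nM hNppA for 20 min before luminescence readout.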

[13] = biological target: Atrial natriuretic peptide receptor 2 (Homo sapiens) (UniProt P20594); test: Natriuretic polypeptide receptor (hNpr2) antagonism - Pilot subtype selectivity assay (AID 1347050; calls by dose curve)
Method in brief: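 cGMP-sensor HEK293/hNpr2 cells; 2% GloSensor reagent 2 h RT; compounds 30 min; baseline luminescence read; 1 nM hNppC agonist 20 min RT; final luminescence read by CCD camera. Antagonism = reduced post-agonist signal.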

[14] = biological target: Tyrosine-protein phosphatase non-receptor type substrate 1 (Homo sapiens) + Leukocyte surface antigen CD47 (Homo sapiens) (UniProt P78324+Q08722); test: CD47-SIRPalpha protein protein interaction - LANCE assay qHTS validation (AID 1347057; active = well fitted curve in the direction sought with a large enough effect in the signal ratio, with a control signal flat, not every such curve was filed as active; the % refers to the signal ratio)
Method in brief: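 First, His-tagged CD47 and Eu-labelled anti-His antibody met the compound for 30 min; next, site-specifically biotinylated SIRPalpha was added for 30 min; finally streptavidin-APC was added before reading the TR-FRET ratio.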

[15] = Identifying Small Molecule Inhibitors of Pancreatic Cancer Stem Cells (A2780, Spheroid) (AID 1259357); details: A2780 spheroid viability;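 note: potency is the fitted concentration of half-maximal effect; compound exposure lasted 48 h before the ATP luminescence read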
Method in brief: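 Monolayer and spheroid cultures are compared. Spheroids form over 14 days in stem cell medium on hydrogel-coated low-attachment plates, then are exposed to compound for 48 h before CellTiter-Glo luminescence.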

[16] = Identifying Small Molecule Inhibitors of Pancreatic Cancer Stem Cells (SN12C, Adherent) (AID 1259358); details: viability/growth inhibition;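 note: potency is the fitted concentration of half-maximal effect; cell survival measured after 48 h of compound exposure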
Method in brief: (§2)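 Viability is scored by CellTiter-Glo luminescence 48 h after dosing, expressed as percent activity against vehicle and no-cell references. Spheroid formats rely on cells cultured 14 days in stem cell media beforehand.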

[17] = Identifying Small Molecule Inhibitors of Pancreatic Cancer Stem Cells (Panc1, Spheroid) (AID 1259359); details: Panc1 spheroid cancer stem cell viability;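 note: potency is the fitted concentration of half-maximal effect; compound exposure lasted 48 h before reading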
Method in brief: as §2

Sequence of Atrial natriuretic peptide receptor 1 (Homo sapiens) (P16066 whole entry, looked up): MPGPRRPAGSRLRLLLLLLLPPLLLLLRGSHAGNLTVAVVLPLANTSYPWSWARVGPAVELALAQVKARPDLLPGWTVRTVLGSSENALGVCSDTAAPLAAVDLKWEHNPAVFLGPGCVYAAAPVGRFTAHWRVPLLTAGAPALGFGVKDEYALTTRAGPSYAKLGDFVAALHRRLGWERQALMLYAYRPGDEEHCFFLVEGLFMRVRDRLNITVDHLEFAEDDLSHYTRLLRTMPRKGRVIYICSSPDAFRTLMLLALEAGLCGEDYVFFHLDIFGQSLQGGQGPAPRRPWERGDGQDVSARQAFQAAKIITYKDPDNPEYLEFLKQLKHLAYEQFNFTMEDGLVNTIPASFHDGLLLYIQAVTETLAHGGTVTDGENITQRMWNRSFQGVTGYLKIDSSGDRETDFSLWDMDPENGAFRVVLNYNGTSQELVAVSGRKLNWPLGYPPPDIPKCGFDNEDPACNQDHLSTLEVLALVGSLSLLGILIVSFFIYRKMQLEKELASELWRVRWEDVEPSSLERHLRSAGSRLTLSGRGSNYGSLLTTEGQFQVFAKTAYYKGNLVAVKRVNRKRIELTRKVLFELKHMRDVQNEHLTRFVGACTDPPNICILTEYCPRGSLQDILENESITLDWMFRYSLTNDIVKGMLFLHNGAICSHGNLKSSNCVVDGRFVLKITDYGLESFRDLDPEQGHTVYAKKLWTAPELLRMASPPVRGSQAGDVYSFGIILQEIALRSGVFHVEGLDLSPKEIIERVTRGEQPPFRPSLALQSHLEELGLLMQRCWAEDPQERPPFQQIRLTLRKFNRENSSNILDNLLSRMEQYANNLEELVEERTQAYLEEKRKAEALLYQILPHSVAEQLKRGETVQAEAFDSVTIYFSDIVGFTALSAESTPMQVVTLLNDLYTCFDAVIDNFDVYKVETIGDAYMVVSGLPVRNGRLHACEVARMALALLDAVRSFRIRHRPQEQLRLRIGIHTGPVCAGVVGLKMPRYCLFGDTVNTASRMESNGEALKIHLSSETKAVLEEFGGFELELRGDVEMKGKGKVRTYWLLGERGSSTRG
Sequence of Tyrosine-protein phosphatase non-receptor type substrate 1 (Homo sapiens) + Leukocyte surface antigen CD47 (Homo sapiens) (P78324 whole entry, looked up): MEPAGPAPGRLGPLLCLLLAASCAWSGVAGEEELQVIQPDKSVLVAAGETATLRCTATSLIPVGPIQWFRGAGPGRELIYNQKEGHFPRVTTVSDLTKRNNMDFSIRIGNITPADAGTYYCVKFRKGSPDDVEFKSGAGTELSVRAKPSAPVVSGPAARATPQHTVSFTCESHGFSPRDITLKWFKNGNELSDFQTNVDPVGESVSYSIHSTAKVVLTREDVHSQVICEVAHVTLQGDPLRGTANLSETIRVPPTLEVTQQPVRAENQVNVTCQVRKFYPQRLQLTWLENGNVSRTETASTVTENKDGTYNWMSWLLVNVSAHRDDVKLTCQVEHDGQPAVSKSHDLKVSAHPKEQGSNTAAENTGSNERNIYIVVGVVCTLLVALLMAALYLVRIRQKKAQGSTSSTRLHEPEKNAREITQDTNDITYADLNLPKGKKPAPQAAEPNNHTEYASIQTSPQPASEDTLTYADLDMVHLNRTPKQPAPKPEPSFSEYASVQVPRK
Sequence of Tyrosine-protein phosphatase non-receptor type substrate 1 (Homo sapiens) + Leukocyte surface antigen CD47 (Homo sapiens) (Q08722 whole entry, looked up): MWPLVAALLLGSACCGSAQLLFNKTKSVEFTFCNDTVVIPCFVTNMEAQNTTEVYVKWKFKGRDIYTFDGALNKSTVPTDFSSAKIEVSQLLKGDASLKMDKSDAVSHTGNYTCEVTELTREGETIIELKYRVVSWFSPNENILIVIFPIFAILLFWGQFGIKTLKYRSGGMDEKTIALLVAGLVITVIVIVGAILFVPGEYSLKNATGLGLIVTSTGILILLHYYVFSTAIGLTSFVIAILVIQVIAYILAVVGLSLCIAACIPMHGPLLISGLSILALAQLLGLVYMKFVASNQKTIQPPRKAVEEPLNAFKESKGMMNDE
Sequence of Atrial natriuretic peptide receptor 2 (Homo sapiens) (P20594 whole entry, looked up): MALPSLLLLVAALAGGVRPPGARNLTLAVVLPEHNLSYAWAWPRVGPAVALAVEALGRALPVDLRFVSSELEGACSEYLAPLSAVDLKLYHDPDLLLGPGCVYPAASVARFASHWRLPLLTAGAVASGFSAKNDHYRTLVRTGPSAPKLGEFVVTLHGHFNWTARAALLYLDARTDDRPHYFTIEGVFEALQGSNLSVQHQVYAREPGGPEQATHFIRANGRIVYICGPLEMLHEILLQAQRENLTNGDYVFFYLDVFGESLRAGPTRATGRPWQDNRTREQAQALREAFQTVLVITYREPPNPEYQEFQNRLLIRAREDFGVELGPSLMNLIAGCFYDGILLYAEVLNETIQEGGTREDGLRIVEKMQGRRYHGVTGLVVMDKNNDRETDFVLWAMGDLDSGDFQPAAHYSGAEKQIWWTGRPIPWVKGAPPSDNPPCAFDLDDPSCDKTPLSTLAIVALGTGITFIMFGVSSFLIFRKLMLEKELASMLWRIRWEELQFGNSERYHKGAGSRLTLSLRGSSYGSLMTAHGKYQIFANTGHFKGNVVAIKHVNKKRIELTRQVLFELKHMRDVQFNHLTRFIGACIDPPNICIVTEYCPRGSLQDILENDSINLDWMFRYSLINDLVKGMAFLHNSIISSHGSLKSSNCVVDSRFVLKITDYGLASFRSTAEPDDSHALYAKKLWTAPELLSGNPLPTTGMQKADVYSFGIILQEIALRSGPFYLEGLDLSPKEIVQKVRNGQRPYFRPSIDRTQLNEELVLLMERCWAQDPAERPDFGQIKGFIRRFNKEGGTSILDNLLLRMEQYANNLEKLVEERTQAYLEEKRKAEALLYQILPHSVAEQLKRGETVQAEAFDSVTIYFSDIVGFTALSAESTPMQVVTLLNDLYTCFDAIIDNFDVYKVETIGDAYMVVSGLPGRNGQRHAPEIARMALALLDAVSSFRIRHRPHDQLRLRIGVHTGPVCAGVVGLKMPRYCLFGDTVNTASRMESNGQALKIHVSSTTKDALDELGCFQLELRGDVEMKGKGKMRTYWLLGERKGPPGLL

CCOC(=O)OC(C)OC1=C(C(=O)Nc2ccccn2)N(C)S(=O)(=O)c2ccccc21 (stereo not given)
inactive: outcome [1] | outcome [2] | Potency [3] | Potency [4] | Potency [5]

C=C1C[C@H]2[C@@H]3C=C(C)C4=CC(=O)CC[C@]4(C)[C@H]3CC[C@]2(C)[C@@]1(OC(C)=O)C(C)=O
active: Potency [4] 14.6 µM
inactive: outcome [1] | outcome [2] | Potency [3] | Potency [5]

O=C1c2ccccc2C(=O)C1c1ccccc1
inactive: outcome [1] | outcome [2] | Potency [3] | Potency [4] | Potency [5]

CCOc1ccc(NC(=O)CC(C)O)cc1 (stereo not given)
inactive: outcome [1] | outcome [2] | Potency [3] | Potency [4] | Potency [5]

COc1ccc(CN2CCN(C(c3ccc(F)cc3)c3ccc(F)cc3)CC2)c(OC)c1OC
6.18%: growth, % of control [8]
inactive: outcome [1] | outcome [2] | Potency [3]
active: Potency [4] 23.1 µM
8.3%: parasite growth remaining, % of DMSO control (lower = more inhibition) [6]
26.6%: parasite growth, % of control (lower = inhibition) [7]

Oc1ccc(Cl)cc1Sc1cc(Cl)ccc1O
inactive: outcome [1] | outcome [2] | Potency [3] | Potency [5]

CC(C)n1nc(-c2cc3cc(O)ccc3[nH]2)c2c(N)ncnc21
active: Potency [4] 0.366 µM
inactive: outcome [1] | outcome [2]

COC(=O)CCc1ccc(OCC(O)CNC(C)C)cc1 (stereo not given)
inactive: outcome [1] | outcome [2] | Potency [4] | Potency [5]

CCCCS(=O)(=O)N[C@@H](Cc1ccc(OCCCCC2CCNCC2)cc1)C(=O)O
inactive: outcome [1] | outcome [2] | outcome [9] | Potency [4] | Potency [5]

O=C(OCC(O)CO)c1ccccc1Nc1ccnc2cc(Cl)ccc12 (stereo not given)
inactive: outcome [2] | Potency [10] | Potency [3]

Oc1c(I)cc(I)c2cccnc12
inactive: outcome [1] | outcome [2] | Potency [3] | Potency [5]

Cc1c2oc3c(C)ccc(C(=O)N[C@@H]4C(=O)N[C@H](C(C)C)C(=O)N5CCC[C@H]5C(=O)N(C)CC(=O)N(C)[C@@H](C(C)C)C(=O)O[C@@H]4C)c3nc-2c(C(=O)N[C@@H]2C(=O)N[C@H](C(C)C)C(=O)N3CCC[C@H]3C(=O)N(C)CC(=O)N(C)[C@@H](C(C)C)C(=O)O[C@@H]2C)c(N)c1=O (I: T[dV]P[Sar][NMeV] / II: T[dV]P[Sar][NMeV]; ester I:1-I:C, II:1-II:C; linker I:N-II:N via Actinocin(9to1))
inactive: outcome [1] | outcome [2] | Potency [3] | Potency [5]

OC(CCN1CCCCC1)(c1ccccc1)c1ccccc1
inactive: outcome [1] | outcome [2] | Potency [3] | Potency [5]

CC(C)COC(=O)OCN1C(=O)CN(CCN2CC(=O)N(COC(=O)OCC(C)C)C(=O)C2)CC1=O
inactive: outcome [2] | Potency [10] | Potency [3] | Potency [4] | outcome [11] | outcome [12] | outcome [13] | Potency [5] | outcome [14]

NC(=NCCCCCCN=C(N)/N=C(\N)Nc1ccc(Cl)cc1)/N=C(\N)Nc1ccc(Cl)cc1
inactive: outcome [1] | outcome [2] | Potency [3] | Potency [5]

O=c1[nH]c(=O)n([C@H]2CCCO2)cc1F
inactive: outcome [1] | outcome [2] | Potency [4] | Potency [5]

CN1CCCC(CC2c3ccccc3Sc3ccccc32)C1 (stereo not given)
inactive: outcome [2] | Potency [10] | Potency [3]

COC(=O)C1=C(C)NC(C)=C(C(=O)O[C@@H]2CCCN(Cc3ccccc3)C2)[C@@H]1c1cccc([N+](=O)[O-])c1
active: Potency [4] 20.6 µM
inactive: outcome [1] | outcome [2] | Potency [5]

Cc1ccccc1C(=O)Nc1ccc(C(=O)N2CCCC(N(C)C)c3ccccc32)cc1 (stereo not given)
active: Potency [4] 5.8 µM
inactive: outcome [1] | outcome [2] | Potency [5]

OC[C@H]1O[C@H](O[C@]2(CCl)O[C@H](CCl)[C@@H](O)[C@@H]2O)[C@H](O)[C@@H](O)[C@H]1Cl
inactive: outcome [1] | outcome [2] | outcome [9] | Potency [4] | Potency [5]

C/C=C(/C(=C/C)c1ccc(O)cc1)c1ccc(O)cc1
inactive: outcome [1] | outcome [2] | Potency [3] | Potency [5]

CCN(CCCCOC(=O)c1ccc(OC)c(OC)c1)C(C)Cc1ccc(OC)cc1 (stereo not given)
inactive: outcome [1] | outcome [2] | Potency [3] | Potency [5]

C[C@@H]1C[C@H]2[C@@H]3CCC4=CC(=O)C=C[C@]4(C)[C@@]3(F)[C@@H](O)C[C@]2(C)[C@H]1C(=O)CO
inactive: outcome [1] | outcome [2] | Potency [3] | Potency [5]

Nc1ccn([C@@H]2O[C@H](CO)[C@@H](O)C2(F)F)c(=O)n1
inactive: outcome [1] | outcome [2]
active: Potency [15] 0.481 µM | Potency [16] 0.054 µM | Potency [17] 0.0171 µM | Potency [5] 3.16 µM

CC1(C)OC[C@@H](COC(=O)CCc2ccc(OC[C@@H](O)CNCCNC(=O)N3CCOCC3)cc2)O1
inactive: outcome [1] | outcome [2] | Potency [4] | Potency [5]

Cc1ccc(Nc2c(F)cccc2Cl)c(CC(=O)O)c1
inactive: outcome [1] | outcome [2] | Potency [4] | Potency [5]

CC(=O)OCC(=O)[C@@]1(OC(C)=O)[C@@H](C)C[C@H]2[C@@H]3C[C@H](F)C4=CC(=O)C=C[C@]4(C)[C@@]3(F)[C@@H](O)C[C@@]21C
inactive: outcome [1] | outcome [2] | Potency [3] | Potency [5]

Cc1cc2c(cc1CC(=O)c1sccc1S(=O)(=O)Nc1onc(C)c1Cl)OCO2
inactive: outcome [1] | outcome [2] | Potency [4] | Potency [5]

CC(C)(C)NC(=O)[C@@H]1CN(Cc2cccnc2)CCN1C[C@@H](O)C[C@@H](Cc1ccccc1)C(=O)N[C@H]1c2ccccc2C[C@H]1O
inactive: outcome [1] | outcome [2] | Potency [4] | Potency [5]

CC(=O)OCC(=O)[C@@]12OC(C)(C)O[C@@H]1C[C@H]1[C@@H]3C[C@H](F)C4=CC(=O)C=C[C@]4(C)[C@@]3(F)[C@@H](O)C[C@@]12C
inactive: outcome [1] | outcome [2] | Potency [3] | Potency [5]

CC(=O)OCC(=O)[C@@]1(O)CC[C@H]2[C@@H]3CCC4=CC(=O)C=C[C@]4(C)[C@H]3[C@@H](O)C[C@@]21C
inactive: outcome [1] | outcome [2] | Potency [3] | Potency [5]

Cc1nc2n(c(=O)c1CCN1CCC(c3noc4cc(F)ccc34)CC1)CCC[C@H]2O
inactive: outcome [1] | outcome [2] | Potency [4] | Potency [5]

CN(C)/N=N/c1nc[nH]c1C(N)=O
inactive: outcome [1] | outcome [2] | Potency [3] | Potency [5]

— PubChem BioAssay (NCATS)
